# Results taken from PubChem BioAssay (Tox21).
# Records with an inconclusive call do not appear. Where a call stands in place of a potency, no number is given. Active and inactive are the calls of the source. Calls follow the shape of the dose curve; as a rule, active = well fitted cell-killing curve with a large enough effect in the repeat runs; inconclusive = weak or mixed curves, or effect the other way; inactive = flat fitted curve, though single readings scatter.
# Assay: qHTS RealTime-Glo MT Cell Viability Assay in HEK293 cells - 32 hour (AID 1224868); also: nearly all actives have a fitted effect of over 50% in size
# Conditions: RealTime-Glo luminescence; series mostly up to 76.8 µM
# Description: National Center for Advancing Translational Sciences [NCATS]
# NIH Chemical Genomics Center [NCGC]
# U.S. Environmental Protection Agency [EPA]
# National Institutes of Environmental Health Sciences [NIEHS]
# National Toxicology Program [NTP]
# U.S. Food and Drug Administration [FDA]
# Measure of cell viability is critical in the cell-base assay. Analysis of cell viability is necessary for the characterization of cell responses to cytotoxic drugs and environmental stress. A RealTime-Glo MT Cell Viability Assay to monitor cell viability in real time of continues cell culture during 40 hours of compound treatment was used to screen Tox21 10K library compounds in Hek293 cells. The RealTime-Glo MT Cell Viability Assay is a nonlytic, homogeneous, bioluminescent method to measure cell viability in real time using a simple, plate-based method. The assay involves adding NanoLuc luciferase and a cell-permeant prosubstrate to cells in culture. Viable cells reduce the proprietary prosubstrate to generate a substrate for NanoLuc luciferase. This substrate diffuses from cells into the surrounding culture medium, where it is rapidly used by the NanoLuc Enzyme to produce a luminescent signal. The signal correlates with the number of viable cells, making the assay well suited for cytotoxicity studies.
# Tox21 Assay Protocol Summary:
# The mixture of Hek293 cell suspension and reagents were dispensed at 600cells/6 ul/well in 1536-well tissue culture treated black solid bottom plates using a Multidrop dispenser. After the assay plates were incubated at a 37 C/5% CO2 incubator for 5 hours, 23 nL of compounds dissolved in DMSO, positive and negative controls was transferred to the assay plate by a pintool work station. The plates were incubated at 37 C for 40 hours. The luminescence intensity were measured at 0h, 8h, 16h, 24h, 32h and 40h time points using ViewLux plate reader during compound treatment.
# Potency is read from the fitted curve at half-maximal effect.
row,SMILES,Potency
1,O=C(O)c1ccccc1[N+](=O)[O-],inactive
2,N#C[C@@H]1CC(F)(F)CN1C(=O)CNC1CC2CCC(C1)N2c1ncccn1 (stereo not given in full),inactive
3,Cc1cc(C)n(CO)n1,inactive
4,CC(C)=CCC[C@H](C)CCO,inactive
5,CC(CN=Cc1ccccc1O)N=Cc1ccccc1O (stereo not given),inactive
6,CCCCCCCCS,inactive
7,Cc1ccc2ccccc2c1[N+](=O)[O-],inactive
8,CC(=O)CC/C=C(\C)CC/C=C(\C)CC/C=C(\C)CCC=C(C)C,inactive
9,C=CC(C)(O)CC/C=C(/C)CCC=C(C)C (stereo not given),inactive
10,COc1ccnc2c1CCCCC2S(=O)c1nc2ccccc2[nH]1 (stereo not given),7.56 µM (active)
11,Sc1nc(S)nc(S)n1,inactive
12,O=[N+]([O-])c1ccccc1CCO,inactive
13,CC(CCl)OC(C)CCl (stereo not given),inactive
14,Cc1c(Nc2ncccc2C(=O)O)cccc1C(F)(F)F,inactive
15,CC(C)(C)N,inactive
16,CCCC1CCOC(C)S1 (stereo not given),inactive
17,C[C@@H](O)[C@H]1C(=O)N2C(C(=O)O)=C(S[C@@H]3CN[C@H](CNS(N)(=O)=O)C3)[C@H](C)[C@H]12,inactive
18,CCC(=O)O[C@@H]1C[C@H]2CC[C@]1(C)C2(C)C,inactive
19,C[Si](C)(C)O[Si](C)(C)O[Si](C)(C)C,inactive
20,CC(=O)c1ccc(Cl)c(Cl)c1Cl,inactive

row,SMILES,Potency
1,CCC(C)CCCC(C)(C)O (stereo not given),inactive
2,CC(=O)Nc1cccc(N)c1,inactive
3,O=C(Cl)c1cc(Cl)cc(Cl)c1,inactive
4,CCCc1nc(C)c2c(=O)[nH]c(-c3cc(S(=O)(=O)N4CCN(CC)CC4)ccc3OCC)nn12,inactive
5,CC(C)=CCCC(C)C=O (stereo not given),inactive
6,FC(F)(Cl)C(F)(Cl)Cl,inactive
7,CCCCC(CC)COCCC#N (stereo not given),inactive
8,CCCCOC(=O)C(C)Oc1ccc(Oc2ccc(C(F)(F)F)cn2)cc1 (stereo not given),inactive
9,CCOc1ccccc1O,1.74 µM (active)
10,CCOc1ccc(NC(C)=O)cc1N,inactive
11,CCCCCCCCC(=O)OCC(C)OC(=O)CCCCCCCC (stereo not given),inactive
12,Nc1ncnc2c1ncn2[C@@H]1O[C@H](CO)[C@@H](O)[C@H]1O,inactive
13,OCCOc1cccc(OCCO)c1,inactive
14,Oc1ccc(Oc2ccccc2)cc1,16.5 µM (active)
15,CCCC(=O)OCc1ccccc1,inactive
16,O=C1C=CCCC1,inactive
17,CCCc1ccc(OC)cc1,inactive
18,CC(C(=O)O)c1ccc2c(c1)Cc1cccnc1O2 (stereo not given),inactive
19,c1ccc(CCNc2nc(-c3ccccc3)cs2)cc1,inactive
20,OCCc1ccncc1,inactive
